{
  "source": "PubChem BioAssay AID493168",
  "about": "(National Center for Advancing Translational Sciences (NCATS), 2011)",
  "note": "Inconclusive results are not listed. Entries that show only a call come without a potency. The source made the active and inactive calls. The call rests on the fitted dose curve; in most records, active means well fitted inhibition curve with a large enough effect; inconclusive means small, poorly fitted or top-dose-only effect, or effect the other way; inactive means flat fitted curve, though single readings scatter. Potency means the concentration at half of the fitted maximal effect.",
  "data": [
    {"target": "Ubiquitin carboxyl-terminal hydrolase 2 (Homo sapiens) (UniProt O75604)", "sequence (O75604 whole entry, looked up)": "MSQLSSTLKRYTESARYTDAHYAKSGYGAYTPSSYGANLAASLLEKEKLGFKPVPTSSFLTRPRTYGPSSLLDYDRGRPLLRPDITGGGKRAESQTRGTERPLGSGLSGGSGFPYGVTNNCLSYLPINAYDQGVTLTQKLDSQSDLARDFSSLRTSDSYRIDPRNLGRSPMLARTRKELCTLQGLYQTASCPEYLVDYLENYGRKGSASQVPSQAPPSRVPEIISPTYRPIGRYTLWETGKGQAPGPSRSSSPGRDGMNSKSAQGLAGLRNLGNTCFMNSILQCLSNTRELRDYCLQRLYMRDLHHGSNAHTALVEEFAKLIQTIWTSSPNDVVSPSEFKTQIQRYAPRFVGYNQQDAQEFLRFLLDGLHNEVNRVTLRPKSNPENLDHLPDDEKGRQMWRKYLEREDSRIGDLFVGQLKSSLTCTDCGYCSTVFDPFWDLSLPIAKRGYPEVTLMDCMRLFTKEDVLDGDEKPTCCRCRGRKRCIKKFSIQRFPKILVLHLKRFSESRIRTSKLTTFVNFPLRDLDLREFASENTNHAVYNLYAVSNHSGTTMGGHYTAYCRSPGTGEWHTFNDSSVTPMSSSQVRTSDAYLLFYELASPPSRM", "experiment": "Confirmation Assay for Inhibitors of Ubiquitin-specific Protease USP2a Using CHOP2 as the Reporter; further: nearly all actives have a fitted effect of over 55% in size", "settings": "USP2 core, Ub-CHOP2 coupled reporter fluorescence; series mostly up to 38.3 µM", "how_it_was_run": "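USP2 core (10 nM final) was preincubated with compound for 30 min at RT in Tris-HCl pH 8.0, CaCl2, beta-mercaptoethanol, CHAPS. Ub-CHOP2 and reporter substrate (25 nM final each) were added, and fluorescence (Ex 485/Em 531 nm) was read after 60 min.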", "values": [
      {"smiles": "COc1ccc(-c2nc(C#N)c(NCC3CCCO3)o2)cc1OC", "note": "(stereo not given)", "Potency": "inactive"},
      {"smiles": "CCOc1ccc2[nH]c(=O)c(CN(Cc3cccs3)Cc3nnnn3C(C)(C)CC)cc2c1", "Potency": "inactive"},
      {"smiles": "CCNC1=C(Cl)C(=O)c2ccccc2C1=O", "Potency": "inactive"},
      {"smiles": "O=C(Nc1nc(-c2ccco2)c(-c2ccco2)s1)C1CC(=O)N(c2ccc3c(c2)OCCO3)C1", "note": "(stereo not given)", "Potency": "10.4 µM (active)"},
      {"smiles": "COCc1cc(C)nc(OCC(=O)N/N=C\\c2cc(C)n(-c3cccc(C(F)(F)F)c3)c2C)c1C#N", "Potency": "inactive"},
      {"smiles": "CC(OC(=O)CN(C)S(=O)(=O)c1ccc(Cl)cc1)C(=O)Nc1ccc(N2CCOCC2)cc1", "note": "(stereo not given)", "Potency": "inactive"},
      {"smiles": "CNc1sc(C(=O)c2ccc(F)cc2)c(N)c1-c1nc2ccccc2s1", "Potency": "inactive"},
      {"smiles": "CCC(C(=O)NCc1ccccc1OC)n1nc(C)n2c(cc3occc32)c1=O", "note": "(stereo not given)", "Potency": "inactive"},
      {"smiles": "CCCCCCCCCCCCCCCC[N+](C)(C)CCN(Cc1ccc(OC)cc1)c1ncccn1", "Potency": "11.7 µM (active)"},
      {"smiles": "Cc1ccc(/C=C2/SC(=S)N(c3ccc(S(=O)(=O)Nc4nccs4)cc3)C2=O)cc1", "Potency": "6.56 µM (active)"},
      {"smiles": "CCn1nnnc1SCC(=O)Nc1cccc(C)n1", "Potency": "inactive"},
      {"smiles": "CCn1c(SCC(=O)NCCc2ccccc2)nnc1-c1cccs1", "Potency": "inactive"},
      {"smiles": "COc1ccc(C2CC(=O)N3CN(c4ccccc4F)CSC3=C2C#N)cc1OC", "note": "(stereo not given)", "Potency": "inactive"},
      {"smiles": "COc1cc(-c2nc(-c3ccc4c(c3)-c3ccccc3S4(=O)=O)c(-c3ccccc3)[nH]2)cc(OC)c1O", "Potency": "inactive"},
      {"smiles": "CN(C)c1ccc(-c2ccccc2)nn1", "Potency": "inactive"},
      {"smiles": "Cc1ccc(C(=O)COC(=O)CNC(=O)CN2C(=O)c3ccccc3C2=O)cc1", "Potency": "inactive"},
      {"smiles": "CCC(=O)Nc1c2c(nn1-c1ccc(F)cc1)CS(=O)C2", "note": "(stereo not given)", "Potency": "inactive"},
      {"smiles": "O=C(O)C1CCN1C1CCCCC1", "note": "(stereo not given)", "Potency": "inactive"},
      {"smiles": "C=CCSC1=N/C(=C\\C=C\\c2ccco2)C(=O)S1", "Potency": "inactive"},
      {"smiles": "C=CC[C@H](CC(=O)N(CCO)Cc1ccccc1)C(=O)N[C@H](C)COC(=O)[C@@H](CC=C)CC(=O)OC(C)(C)C", "Potency": "inactive"},
      {"smiles": "O=C(OCC1OC(n2ncc(=O)[nH]c2=O)C(OC(=O)c2ccccc2)C1OC(=O)c1ccccc1)c1ccccc1", "note": "(stereo not given)", "Potency": "13.1 µM (active)"},
      {"smiles": "Cc1cc(C(=O)Nc2ccccc2N2CCOCC2)c2ccccc2n1", "Potency": "inactive"},
      {"smiles": "CCN(CC)c1ccc2nc3ccccc3[n+](CC)c2c1", "Potency": "inactive"},
      {"smiles": "COc1ccccc1NC(=O)CSc1nc(O)cc(=O)n1-c1ccccc1OC", "Potency": "inactive"},
      {"smiles": "O=c1oc2ccccc2n1Cn1c(=O)oc2ccccc21", "Potency": "inactive"},
      {"smiles": "CCN(C[C@H]1N[C@@](CC)(C(=O)OC)[C@H]2C(=O)N(Cc3ccccc3)C(=O)[C@@H]12)C(=O)Nc1ccc(C)cc1", "Potency": "inactive"},
      {"smiles": "CCn1c(=O)c(C(=O)Nc2ccccc2S(N)(=O)=O)c(O)c2ccccc21", "Potency": "13.1 µM (active)"},
      {"smiles": "c1ccc(-c2ccccc2OCCCN2CCOCC2)cc1", "Potency": "inactive"},
      {"smiles": "CCN(CC)CCNc1nc(-c2ccccc2)c2c(c1C#N)CC(C)(C)OC2", "Potency": "inactive"},
      {"smiles": "Cc1ccc(C(=O)O/N=C/c2c(C(F)(F)F)nn(C)c2Sc2ccc(Cl)cc2)cc1", "Potency": "inactive"},
      {"smiles": "O=C(Cc1ccccc1)Nc1cccc(N2CCCC2)c1", "Potency": "inactive"},
      {"smiles": "Cc1cccc(-c2nnc3n2N=C(c2ccc(Br)cc2)CS3)c1", "Potency": "inactive"},
      {"smiles": "O=C(N/N=C/c1ccc(F)cc1)c1cc(-c2ccco2)nc2ccccc12", "Potency": "18.5 µM (active)"},
      {"smiles": "Cc1ccc(C(=O)NCCCc2ccccc2)s1", "Potency": "inactive"},
      {"smiles": "COc1ccc(-c2nnn(CC(=O)N3CCOCC3)n2)cc1", "Potency": "inactive"},
      {"smiles": "Cc1ccc(C(C)C)c(OCc2nn(CC(=O)c3ccc(OC(F)F)cc3)c3[n+]2CCCCC3)c1", "Potency": "inactive"},
      {"smiles": "CCOc1ccccc1C(=O)Nc1nnc(C(C)C)s1", "Potency": "inactive"},
      {"smiles": "O=C(NC1CCCCC1)C(c1ccco1)N(C(=O)c1csnn1)c1cccc(F)c1", "note": "(stereo not given)", "Potency": "inactive"},
      {"smiles": "COC(=O)c1ccc(NC(=O)CSC2=Nc3ccccc3C3CC=NN23)cc1", "note": "(stereo not given)", "Potency": "inactive"},
      {"smiles": "Cc1cc(C)cc(C(=O)Nc2ccc(N3CCCC3)cc2)c1", "Potency": "inactive"}
    ]}
  ]
}
